Reference: the supplement of paper PMC6555819

Tested on: RARa homodimer (NR concentration 270 nM)
Assay: PBM binding z-score (relative to random genomic background probes); higher = stronger binding; sequences stand for … in GC…GCGATTGACAGCGTAGAATGAAGG
Method in brief: (§1)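 Binding z-scores take random background probes as their reference. They come from custom Agilent 4×180K protein-binding microarrays incubated 1 h with ligand-free nuclear receptor dimers, with antibodies against each partner (one per run) detecting binding. Scanned fluorescence was regression-normalized.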

Question: With CCTTCCGGGTCACGAGGTTATAGCACGACGAGCG as the sequence, how does the PBM binding z-score read?
Answer: 0.661

Question: Which PBM binding z-score does the source give for TCTGCTAAGTCAACGATGGTCAGCTAATCTGCTA here?
Answer: -1.62

Question: Which PBM binding z-score does the source give for TGAATGAGGTTATAAGATCAGAGAACGTTGCAAA here?
Answer: -0.143

Question: CCTGCTAGGTCAATGCTCAGCTAAAGCAGCTCGC was tested. Which PBM binding z-score did it give?
Answer: -0.48

Question: For TCATATAGGTAATACAGGTGAAAGTCGGCATCTA, which PBM binding z-score is on record?
Answer: 1.98

Question: How did the PBM binding z-score turn out when CCGACTGGGGCAAAGGTTACCCTACTCAGTACGA was run?
Answer: -0.235

Question: With AATACAGGGTCATCGTAGGCCAGAATACGCACAG as the sequence, how does the PBM binding z-score read?
Answer: 1.11

Question: With TCTCGGAGGACGCGAAAGGTCAGAGCTCGACATC as the sequence, how does the PBM binding z-score read?
Answer: 0.692

Question: With TCTGCTAGGGCAACGATGGTCAGCTAATCTGCTA as the sequence, how does the PBM binding z-score read?
Answer: -0.818

Question: Which PBM binding z-score does the source give for CCTTACGGGTCACTCCAGGTTATAGCTTCGGAGT here?
Answer: 1.34

Question: For TCTAGCAGGCCAGAGTGTCACTCAAGAGGTACGG, which PBM binding z-score is on record?
Answer: -1.77

Question: For CCTTACGGGTCACTGACAGGTTACAGCATTTGGA, which PBM binding z-score is on record?
Answer: 0.367

Question: ATATGTAGGTTAGCTGGGGTCAGTCAGACTAGGC was tested. Which PBM binding z-score did it give?
Answer: 0.813

Question: With CCTACTGGGCCTAAAAGGTCATTGATGCCGATAA as the sequence, how does the PBM binding z-score read?
Answer: 1.56

Question: How did the PBM binding z-score turn out when CCTAGTTGGTCAAGGTTACACACGCTATAGGTAC was run?
Answer: 1.63

Question: With ATCGAAAGGTCGACGAGGTGAGTTTACACCGTTT as the sequence, how does the PBM binding z-score read?
Answer: 0.024

Question: For TCGCCTAGGTCATTGGGCCAGTATAGTACGCATC, which PBM binding z-score is on record?
Answer: -0.44

Question: With CCTTACGGGTCAAGGTTAGAGCACGGGTGGTACG as the sequence, how does the PBM binding z-score read?
Answer: 0.744

Question: TAGCCTAGGTCAATCAGGGGCCAGTATAGAAAGC was tested. Which PBM binding z-score did it give?
Answer: -0.673

Question: For TCCTATAGGTAAAAGGTGAAAGTCGGTGTGGTAA, which PBM binding z-score is on record?
Answer: 0.703

Question: How did the PBM binding z-score turn out when ATATGGAGGTTACATCCGGGTCATTCAGGCTATG was run?
Answer: 0.676

Question: For TATACAGGGTCAAATGCCAGAGTACGAATGTCGA, which PBM binding z-score is on record?
Answer: 1.22

Question: TGAATGAGGTTAAAAGATCAGGGAACGTTGCAAA was tested. Which PBM binding z-score did it give?
Answer: 0.336

Question: TCTATTGGTTGATTAGGGCAACCGAAACAGCGGA was tested. Which PBM binding z-score did it give?
Answer: 0.652

Question: With CCTTACGGGTCATGGTTATAGCACGGGTGGTACG as the sequence, how does the PBM binding z-score read?
Answer: 0.484

Question: With CCTAGTTGGTCAGGAGTTCACACACCGGATATGA as the sequence, how does the PBM binding z-score read?
Answer: 1.42

Question: How did the PBM binding z-score turn out when AATACAGGGTCTCTAGGCCAGAGTAGGTACGAAT was run?
Answer: -0.399

Question: How did the PBM binding z-score turn out when ACTAGCAGGCCTAGGGTCACTCAAGATTAGTCCG was run?
Answer: -0.643

Question: Which PBM binding z-score does the source give for TCTATTAGTTGATTAGGGCCACCGAAACAGCGGA here?
Answer: 1.05

Question: With ACTAGTTGGTCAGGTGAGGTCACACACAATTCGG as the sequence, how does the PBM binding z-score read?
Answer: 2

Question: With ATACCAAGGTGATCGTGAGGTAGTTGATACTAAC as the sequence, how does the PBM binding z-score read?
Answer: 0.171

Question: For CCTAGTTGGTCAAGGTCAAACACGCTATAGGTAC, which PBM binding z-score is on record?
Answer: 2.79

Question: Which PBM binding z-score does the source give for TAGCCTAGGTCAGATCGGGCTAGTATACGCTATA here?
Answer: -0.679

Question: Which PBM binding z-score does the source give for TAGCCTAGGTGATTCAGGGGCCAGTATAGAAAGC here?
Answer: -0.571

Question: Which PBM binding z-score does the source give for TCATATAGGTAACTGCTAGGTGAAAGTCCGATCT here?
Answer: 0.623

Question: For TCAGACAGGTTAAGGTAACTCAGGTACGCAGTCG, which PBM binding z-score is on record?
Answer: 0.655

Question: Which PBM binding z-score does the source give for TCTCGGAGGACACGAAAGTCAGAGCTTTCCAGAG here?
Answer: -0.903

Question: Which PBM binding z-score does the source give for AATCCAGGGTCACTAGGCCAGAGTAGGTACGAAT here?
Answer: 0.405

Question: Which PBM binding z-score does the source give for CGAACGAGCGCATGAGTTGATAGCAAATGCCGAT here?
Answer: -0.678

Question: Which PBM binding z-score does the source give for GTACAAAGGTGAATAGGTCGTTGATGAGTAGGCG here?
Answer: 1.23

Tested on: RARb:RXRa (NR concentration 270 nM, RXRa partner concentration 90 nM)
Assay: as above
Method in brief: as §1

Question: Which PBM binding z-score does the source give for CCTTCCGGGTCACGAGGTTATAGCACGACGAGCG here?
Answer: 4.55

Question: TCTGCTAAGTCAACGATGGTCAGCTAATCTGCTA was tested. Which PBM binding z-score did it give?
Answer: 0.171

Question: Which PBM binding z-score does the source give for TGAATGAGGTTATAAGATCAGAGAACGTTGCAAA here?
Answer: 0.975

Question: How did the PBM binding z-score turn out when CCTGCTAGGTCAATGCTCAGCTAAAGCAGCTCGC was run?
Answer: 3.61

Question: TCATATAGGTAATACAGGTGAAAGTCGGCATCTA was tested. Which PBM binding z-score did it give?
Answer: 0.83

Question: CCGACTGGGGCAAAGGTTACCCTACTCAGTACGA was tested. Which PBM binding z-score did it give?
Answer: 2.1

Question: AATACAGGGTCATCGTAGGCCAGAATACGCACAG was tested. Which PBM binding z-score did it give?
Answer: 4.31

Question: How did the PBM binding z-score turn out when TCTCGGAGGACGCGAAAGGTCAGAGCTCGACATC was run?
Answer: 3.89

Question: With TCTGCTAGGGCAACGATGGTCAGCTAATCTGCTA as the sequence, how does the PBM binding z-score read?
Answer: 1.58

Question: CCTTACGGGTCACTCCAGGTTATAGCTTCGGAGT was tested. Which PBM binding z-score did it give?
Answer: 3.72

Question: With TCTAGCAGGCCAGAGTGTCACTCAAGAGGTACGG as the sequence, how does the PBM binding z-score read?
Answer: 0.361

Question: With CCTTACGGGTCACTGACAGGTTACAGCATTTGGA as the sequence, how does the PBM binding z-score read?
Answer: 4.06

Question: How did the PBM binding z-score turn out when ATATGTAGGTTAGCTGGGGTCAGTCAGACTAGGC was run?
Answer: 2.88

Question: With CCTACTGGGCCTAAAAGGTCATTGATGCCGATAA as the sequence, how does the PBM binding z-score read?
Answer: 4.02

Question: Which PBM binding z-score does the source give for CCTAGTTGGTCAAGGTTACACACGCTATAGGTAC here?
Answer: 1.99

Question: ATCGAAAGGTCGACGAGGTGAGTTTACACCGTTT was tested. Which PBM binding z-score did it give?
Answer: 3.9

Question: TCGCCTAGGTCATTGGGCCAGTATAGTACGCATC was tested. Which PBM binding z-score did it give?
Answer: 3.66

Question: For CCTTACGGGTCAAGGTTAGAGCACGGGTGGTACG, which PBM binding z-score is on record?
Answer: 4.13

Question: TAGCCTAGGTCAATCAGGGGCCAGTATAGAAAGC was tested. Which PBM binding z-score did it give?
Answer: 3.89

Question: With TCCTATAGGTAAAAGGTGAAAGTCGGTGTGGTAA as the sequence, how does the PBM binding z-score read?
Answer: 1.85

Question: With ATATGGAGGTTACATCCGGGTCATTCAGGCTATG as the sequence, how does the PBM binding z-score read?
Answer: 2.88

Question: For TATACAGGGTCAAATGCCAGAGTACGAATGTCGA, which PBM binding z-score is on record?
Answer: 4.55

Question: Which PBM binding z-score does the source give for TGAATGAGGTTAAAAGATCAGGGAACGTTGCAAA here?
Answer: 1.72

Question: TCTATTGGTTGATTAGGGCAACCGAAACAGCGGA was tested. Which PBM binding z-score did it give?
Answer: 1.06

Question: How did the PBM binding z-score turn out when CCTTACGGGTCATGGTTATAGCACGGGTGGTACG was run?
Answer: 3.64

Question: CCTAGTTGGTCAGGAGTTCACACACCGGATATGA was tested. Which PBM binding z-score did it give?
Answer: 2.39

Question: How did the PBM binding z-score turn out when AATACAGGGTCTCTAGGCCAGAGTAGGTACGAAT was run?
Answer: 0.389

Question: For ACTAGCAGGCCTAGGGTCACTCAAGATTAGTCCG, which PBM binding z-score is on record?
Answer: 2.44

Question: With TCTATTAGTTGATTAGGGCCACCGAAACAGCGGA as the sequence, how does the PBM binding z-score read?
Answer: 0.596

Question: Which PBM binding z-score does the source give for ACTAGTTGGTCAGGTGAGGTCACACACAATTCGG here?
Answer: 3.44

Question: For ATACCAAGGTGATCGTGAGGTAGTTGATACTAAC, which PBM binding z-score is on record?
Answer: 0.566

Question: CCTAGTTGGTCAAGGTCAAACACGCTATAGGTAC was tested. Which PBM binding z-score did it give?
Answer: 4.19

Question: TAGCCTAGGTCAGATCGGGCTAGTATACGCTATA was tested. Which PBM binding z-score did it give?
Answer: 2.78

Question: TAGCCTAGGTGATTCAGGGGCCAGTATAGAAAGC was tested. Which PBM binding z-score did it give?
Answer: 0.516

Question: Which PBM binding z-score does the source give for TCATATAGGTAACTGCTAGGTGAAAGTCCGATCT here?
Answer: 0.705

Question: TCAGACAGGTTAAGGTAACTCAGGTACGCAGTCG was tested. Which PBM binding z-score did it give?
Answer: 1.51

Question: For TCTCGGAGGACACGAAAGTCAGAGCTTTCCAGAG, which PBM binding z-score is on record?
Answer: 1.28

Question: How did the PBM binding z-score turn out when AATCCAGGGTCACTAGGCCAGAGTAGGTACGAAT was run?
Answer: 4.36

Question: With CGAACGAGCGCATGAGTTGATAGCAAATGCCGAT as the sequence, how does the PBM binding z-score read?
Answer: -1.03

Question: How did the PBM binding z-score turn out when GTACAAAGGTGAATAGGTCGTTGATGAGTAGGCG was run?
Answer: 3.49
